From ChEMBL document CHEMBL3988442, “University of Dundee, Small-Polar-MMV Screening Library” (2021) come the findings set out here.

For some of these results: Entries with a potency or affinity are not part of this list.

What all share (parameters): scale not given: direction of the effect not stated beside the values
In assay [1] the target is Protein translocase subunit SecA (Escherichia coli (strain K12)) (UniProt P10408). In words: Assay to Identify E. coli SecA ATPase Inhibitors. It counts as functional. The conditions noted are these: 30 µM.
Chain of Protein translocase subunit SecA (Escherichia coli (strain K12)) (P10408 whole entry): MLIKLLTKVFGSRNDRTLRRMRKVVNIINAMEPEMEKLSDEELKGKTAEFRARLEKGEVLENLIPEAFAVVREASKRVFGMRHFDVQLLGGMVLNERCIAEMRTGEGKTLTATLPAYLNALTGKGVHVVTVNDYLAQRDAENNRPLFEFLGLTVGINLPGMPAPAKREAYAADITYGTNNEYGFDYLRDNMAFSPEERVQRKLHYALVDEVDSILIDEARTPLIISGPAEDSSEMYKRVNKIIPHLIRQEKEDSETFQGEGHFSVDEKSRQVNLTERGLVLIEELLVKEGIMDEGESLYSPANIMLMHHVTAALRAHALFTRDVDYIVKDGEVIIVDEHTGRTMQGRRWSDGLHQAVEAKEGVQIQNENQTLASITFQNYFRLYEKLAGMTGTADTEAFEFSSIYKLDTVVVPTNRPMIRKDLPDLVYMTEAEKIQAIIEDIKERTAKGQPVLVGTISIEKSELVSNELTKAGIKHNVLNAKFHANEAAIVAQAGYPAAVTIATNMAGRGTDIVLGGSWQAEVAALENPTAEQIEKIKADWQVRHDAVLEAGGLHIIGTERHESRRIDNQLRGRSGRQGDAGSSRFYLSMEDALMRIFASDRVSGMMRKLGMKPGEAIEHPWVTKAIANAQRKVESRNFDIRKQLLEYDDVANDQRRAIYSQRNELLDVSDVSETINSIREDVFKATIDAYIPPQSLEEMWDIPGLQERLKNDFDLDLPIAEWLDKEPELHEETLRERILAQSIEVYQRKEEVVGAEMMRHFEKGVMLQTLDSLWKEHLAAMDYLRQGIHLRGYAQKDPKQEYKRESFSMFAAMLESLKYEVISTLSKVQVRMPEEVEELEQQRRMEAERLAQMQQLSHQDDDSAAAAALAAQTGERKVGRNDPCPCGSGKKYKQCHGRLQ
Assay [2] has as its target T1, Ubiquitin-activating enzyme e1, putative (Leishmania donovani (strain BPK282A1)) (UniProt E9BSI1).
T1 sequence (whole entry): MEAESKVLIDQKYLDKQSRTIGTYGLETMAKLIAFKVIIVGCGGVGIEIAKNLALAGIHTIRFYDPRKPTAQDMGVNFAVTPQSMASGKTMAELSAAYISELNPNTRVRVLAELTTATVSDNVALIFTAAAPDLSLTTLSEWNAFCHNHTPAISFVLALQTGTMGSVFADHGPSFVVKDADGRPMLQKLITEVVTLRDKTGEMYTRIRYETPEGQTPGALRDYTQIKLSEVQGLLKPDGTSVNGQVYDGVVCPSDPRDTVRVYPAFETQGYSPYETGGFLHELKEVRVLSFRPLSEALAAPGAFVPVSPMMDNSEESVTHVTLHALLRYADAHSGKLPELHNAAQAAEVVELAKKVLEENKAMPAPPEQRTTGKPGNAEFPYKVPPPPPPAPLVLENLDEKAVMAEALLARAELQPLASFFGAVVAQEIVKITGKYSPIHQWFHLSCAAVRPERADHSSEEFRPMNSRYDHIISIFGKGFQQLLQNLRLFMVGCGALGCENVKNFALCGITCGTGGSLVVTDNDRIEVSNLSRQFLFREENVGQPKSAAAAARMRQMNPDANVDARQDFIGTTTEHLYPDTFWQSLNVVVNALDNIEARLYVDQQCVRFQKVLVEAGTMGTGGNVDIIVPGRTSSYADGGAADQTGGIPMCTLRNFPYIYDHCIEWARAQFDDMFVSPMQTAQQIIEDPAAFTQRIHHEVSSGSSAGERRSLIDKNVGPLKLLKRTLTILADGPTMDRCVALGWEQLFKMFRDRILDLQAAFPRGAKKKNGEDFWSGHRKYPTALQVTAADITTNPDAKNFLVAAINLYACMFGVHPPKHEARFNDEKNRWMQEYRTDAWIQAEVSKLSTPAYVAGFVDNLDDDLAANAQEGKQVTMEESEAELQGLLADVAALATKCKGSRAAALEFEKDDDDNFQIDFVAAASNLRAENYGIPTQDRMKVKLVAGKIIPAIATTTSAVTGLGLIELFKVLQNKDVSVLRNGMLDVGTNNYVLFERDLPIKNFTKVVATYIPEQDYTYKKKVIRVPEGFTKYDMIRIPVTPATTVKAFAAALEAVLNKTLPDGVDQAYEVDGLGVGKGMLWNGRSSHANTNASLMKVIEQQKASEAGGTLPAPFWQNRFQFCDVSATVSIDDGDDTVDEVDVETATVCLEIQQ
The assay can be described thus: Leishmania donovani Ubiquitin Activating Enzyme (LdE1). It counts as functional. To be noted: 30 µM.

For assay [3], the target named is AMP-activated protein kinase, AMPK (Homo sapiens) (UniProt P54646+O43741+P54619+Q9UGJ0+Q9Y478+Q13131+Q9UGI9). In words: AMP-dependent Kinase enzyme assay. An in vitro enzyme assay that detects ADP turnover that is directly proportional to AMPK activity. This uses naive AMPK that is activated during the assay with MK-8722. It counts as functional. To be noted: 30 µM.

In assay [4] the target is Sialic acid-binding Ig-like lectin 9 (Homo sapiens) (UniProt Q9Y336). In words: Hs-Siglec9 ALPHAscreen SOP 20170721. The conditions noted are these: 10 µM. (In Alpha technology, singlet oxygen from a donor bead excites a nearby acceptor bead.)
Chain of Sialic acid-binding Ig-like lectin 9 (Homo sapiens) (Q9Y336 whole entry): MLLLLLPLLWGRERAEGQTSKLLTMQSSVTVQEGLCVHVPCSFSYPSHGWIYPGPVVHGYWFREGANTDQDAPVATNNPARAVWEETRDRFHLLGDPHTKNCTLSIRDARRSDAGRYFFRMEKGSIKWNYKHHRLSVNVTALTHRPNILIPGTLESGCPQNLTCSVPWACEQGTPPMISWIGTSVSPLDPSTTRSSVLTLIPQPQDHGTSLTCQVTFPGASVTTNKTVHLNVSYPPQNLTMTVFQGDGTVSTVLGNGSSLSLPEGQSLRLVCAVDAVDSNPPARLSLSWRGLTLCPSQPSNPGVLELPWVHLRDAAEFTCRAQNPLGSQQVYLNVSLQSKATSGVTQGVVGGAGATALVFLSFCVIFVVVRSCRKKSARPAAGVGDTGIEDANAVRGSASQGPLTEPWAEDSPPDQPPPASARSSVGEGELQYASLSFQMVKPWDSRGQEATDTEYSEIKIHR
The subject of assay [5] is Trypanosoma cruzi. The assay can be described thus: Trypanosoma cruzi phosphomannomutase and mannose-1-phosphate guanylyltransferase assay. The class given is functional. The conditions noted are these: 10 µM.
The target in assay [6] is T2, Arginase-2, mitochondrial (Homo sapiens) (UniProt P78540).
T2 sequence (whole entry): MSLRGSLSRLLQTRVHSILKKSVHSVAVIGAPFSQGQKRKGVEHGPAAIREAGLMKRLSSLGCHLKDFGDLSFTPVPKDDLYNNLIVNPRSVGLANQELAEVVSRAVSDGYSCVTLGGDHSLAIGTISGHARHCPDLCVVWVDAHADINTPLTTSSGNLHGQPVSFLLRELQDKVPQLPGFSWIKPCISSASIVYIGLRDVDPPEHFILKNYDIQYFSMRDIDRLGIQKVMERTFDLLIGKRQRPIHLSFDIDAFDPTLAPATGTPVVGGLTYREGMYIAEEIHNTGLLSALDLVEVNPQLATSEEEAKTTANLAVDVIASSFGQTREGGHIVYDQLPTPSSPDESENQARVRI
In words: in vitro enzyme assay to detect the production of urea directly proportional to the activity of Arginase II. Further: in the data most compounds retested in dose-response had high values. It counts as functional. To be noted: 33.3 µM.

The target in assay [7] is T3, Proteasome subunit beta (Trypanosoma cruzi) (UniProt O96673).
T3 sequence (whole entry): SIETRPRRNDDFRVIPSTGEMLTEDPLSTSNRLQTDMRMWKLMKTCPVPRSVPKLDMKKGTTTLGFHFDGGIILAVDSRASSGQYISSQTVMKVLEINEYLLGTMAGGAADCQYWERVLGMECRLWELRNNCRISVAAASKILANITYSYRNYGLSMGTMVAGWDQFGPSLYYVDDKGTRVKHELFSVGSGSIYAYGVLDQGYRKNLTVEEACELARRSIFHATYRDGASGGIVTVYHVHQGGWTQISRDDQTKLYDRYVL
In words: Trypanosoma cruzi proteasome chymotrypsin-like activity (TcProtChymo) assay. Further: in the data most compounds retested in dose-response had high values. It counts as functional. The conditions noted are these: 9.37 µM.

The species entered for assay [8] is Homo sapiens. The assay can be described thus: To identify inhibition of the IFN signalling (Jak-Stat) pathway via expression of an eGFP reporter gene under the control of an IFN-stimulated response element (ISRE) containing MxA promoter. The class given is functional. To be noted: 30 µM.
In assay [9] the target is T4, Tyrosyl-tRNA synthetase, putative (Trypanosoma cruzi (strain CL Brener)) (UniProt Q4DSP6).
T4 sequence (whole entry): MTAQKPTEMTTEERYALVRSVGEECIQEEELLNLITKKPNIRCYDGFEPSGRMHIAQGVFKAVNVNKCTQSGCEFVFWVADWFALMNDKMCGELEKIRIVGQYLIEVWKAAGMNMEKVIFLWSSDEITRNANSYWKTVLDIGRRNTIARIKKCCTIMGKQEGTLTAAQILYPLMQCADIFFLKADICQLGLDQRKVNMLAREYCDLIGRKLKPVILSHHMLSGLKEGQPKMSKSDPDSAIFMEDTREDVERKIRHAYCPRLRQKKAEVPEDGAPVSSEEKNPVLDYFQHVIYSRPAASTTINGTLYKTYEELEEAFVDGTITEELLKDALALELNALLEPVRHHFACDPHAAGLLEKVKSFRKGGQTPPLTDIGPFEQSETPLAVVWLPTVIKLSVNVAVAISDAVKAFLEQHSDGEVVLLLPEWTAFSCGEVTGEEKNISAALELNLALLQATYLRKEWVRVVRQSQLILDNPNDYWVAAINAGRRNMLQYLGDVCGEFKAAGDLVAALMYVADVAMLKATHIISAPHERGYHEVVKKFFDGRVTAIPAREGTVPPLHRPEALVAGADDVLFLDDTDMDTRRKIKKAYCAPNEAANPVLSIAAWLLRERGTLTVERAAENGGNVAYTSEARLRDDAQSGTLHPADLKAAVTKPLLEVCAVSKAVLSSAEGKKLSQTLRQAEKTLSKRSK
The assay can be described thus: Trypanosoma cruzi tyrosyl tRNA synthetase (TcYRS) _High Tyrosine SOP. Further: in the data most compounds retested in dose-response had high values. To be noted: 30 µM. The class given is functional.

The target of assay [10] is T4, Tyrosyl-tRNA synthetase, putative (Trypanosoma cruzi (strain CL Brener)). The assay can be described thus: Trypanosoma cruzi tyrosyl tRNA synthetase (TcYRS) SOP. It counts as functional. To be noted: 30 µM.
In assay [11] the target is Chromo domain-containing protein 1 (Saccharomyces cerevisiae (strain ATCC 204508 / S288c) (Baker's yeast)) (UniProt P32657). In words: ScCHD-1 Enzyme Inhibition Assay. Further: in the data most compounds retested in dose-response had high values. It counts as functional. The conditions noted are these: 30 µM.
Chain of Chromo domain-containing protein 1 (Saccharomyces cerevisiae (strain ATCC 204508 / S288c) (Baker's yeast)) (P32657 whole entry, the tested form may be a part): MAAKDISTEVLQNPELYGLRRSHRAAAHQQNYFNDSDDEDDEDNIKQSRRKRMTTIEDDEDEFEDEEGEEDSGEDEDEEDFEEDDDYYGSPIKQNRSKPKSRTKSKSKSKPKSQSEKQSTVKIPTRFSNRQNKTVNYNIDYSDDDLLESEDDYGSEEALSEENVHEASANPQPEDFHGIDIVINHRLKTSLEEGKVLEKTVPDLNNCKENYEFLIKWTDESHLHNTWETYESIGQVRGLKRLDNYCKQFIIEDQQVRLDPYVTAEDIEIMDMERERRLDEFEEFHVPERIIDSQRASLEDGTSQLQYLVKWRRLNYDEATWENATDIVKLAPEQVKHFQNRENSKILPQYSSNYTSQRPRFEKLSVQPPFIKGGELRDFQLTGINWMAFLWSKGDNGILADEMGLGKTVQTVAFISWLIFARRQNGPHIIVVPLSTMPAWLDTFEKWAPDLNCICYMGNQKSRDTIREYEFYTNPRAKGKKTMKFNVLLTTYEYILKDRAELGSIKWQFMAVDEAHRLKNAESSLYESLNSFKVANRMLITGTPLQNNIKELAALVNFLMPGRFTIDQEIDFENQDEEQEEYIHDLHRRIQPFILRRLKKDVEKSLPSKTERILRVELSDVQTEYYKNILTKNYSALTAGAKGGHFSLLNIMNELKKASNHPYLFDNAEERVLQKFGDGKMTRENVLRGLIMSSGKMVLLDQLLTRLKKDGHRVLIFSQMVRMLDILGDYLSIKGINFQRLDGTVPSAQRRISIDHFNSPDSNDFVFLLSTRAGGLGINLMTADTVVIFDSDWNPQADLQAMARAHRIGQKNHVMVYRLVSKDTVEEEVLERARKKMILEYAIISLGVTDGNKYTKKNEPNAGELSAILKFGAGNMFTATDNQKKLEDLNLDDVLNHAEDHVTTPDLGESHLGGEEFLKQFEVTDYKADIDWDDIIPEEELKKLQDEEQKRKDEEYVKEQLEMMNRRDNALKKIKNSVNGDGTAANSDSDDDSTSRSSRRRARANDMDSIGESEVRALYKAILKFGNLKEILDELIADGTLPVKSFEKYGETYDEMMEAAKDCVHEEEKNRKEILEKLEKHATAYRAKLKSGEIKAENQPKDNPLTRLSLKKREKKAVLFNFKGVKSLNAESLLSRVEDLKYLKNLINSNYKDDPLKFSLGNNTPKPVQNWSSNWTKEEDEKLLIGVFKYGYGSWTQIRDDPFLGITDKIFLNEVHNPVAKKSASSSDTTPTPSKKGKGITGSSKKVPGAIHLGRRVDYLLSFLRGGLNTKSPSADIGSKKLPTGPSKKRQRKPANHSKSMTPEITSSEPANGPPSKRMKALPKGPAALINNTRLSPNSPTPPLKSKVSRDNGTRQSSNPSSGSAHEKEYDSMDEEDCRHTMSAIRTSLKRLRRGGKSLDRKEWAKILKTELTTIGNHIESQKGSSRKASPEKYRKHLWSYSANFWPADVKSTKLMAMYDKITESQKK

On to `COc1ccc(-n2cnnc2SCCC#N)cn1`, for which the Percent Effect was -2.65% in assay [1]; 8% in [2]; 0.911% in assay [3]; 11.1% in assay [4]; 4.38% in assay [5]; 18.2% in assay [6]. Further, the Percent Effect was 11.3% in [7]; -11.2% in assay [8]; 6.01% in [9]; 21% in assay [10]; -6.98% in [11].

For the molecule `O=C(Cc1ccc2c(c1)OCCO2)NC1CCCC1`, the Percent Effect in assay [1] is -5.5%; in assay [2] it was 18.2%; in [3], 2.67%; in [4] it was -8.79%; in [5] it was -11.2%; in assay [6], -2.85%. Besides, the Percent Effect in [7] is 5.74%; in [8], 32.2%; in assay [9], 1.94%; in assay [10], 7.32%; in assay [11] it was -5.69%.

`Cc1ccc(C)c(NC(=O)Nc2c[nH]c(=O)[nH]c2=O)c1`: the Percent Effect in assay [1] was 3.77%; in assay [2] it was 13%; in assay [3], -1.87%; in [4], -3.33%; in assay [5], -4.44%; in assay [6], 11%. Moreover, the Percent Effect in assay [7] is 4.7%; in [8] it was 7.57%; in assay [9], 2.12%; in assay [10] it was 3.85%; in assay [11] it was -8.57%.

As for `O=C(c1cnccn1)N1CCc2ncnc(-c3cccnc3)c2CC1`, the Percent Effect in [1] was -5.31%; in [2], 2.67%; in assay [3], -1.38%; in [4] it was -1.29%; in assay [5], 0.386%; in assay [6], -43.5%. Also, the Percent Effect is 6.33% in assay [7]; -9.47% in [8]; 0% in assay [9]; 5% in assay [10]; -3.12% in assay [11].

Consider `O=C(c1ccncc1F)N1CCN(CC2CC2)c2ncccc2C1`, for which the Percent Effect in [1] was -8.25%; in assay [2] it was -1.33%; in [3], 4.65%; in assay [4] it was -2.72%; in [5], -9.63%; in assay [6], -14.6%. Also, the Percent Effect in assay [7] is 10.2%; in assay [8], -11%; in assay [9] it was -6.35%; in assay [10] it was -10.3%; in [11], -9.4%.

Turning to `CSc1nccn1-c1cccc(C(=O)NCCCN2CCOCC2)c1`, the Percent Effect in [1] was -3.34%; in assay [2], 18.4%; in assay [3], 0.67%; in assay [4], -6.16%; in [5], 1.21%; in assay [6], -2.52%. Further, the Percent Effect was 16.5% in assay [7]; 5.76% in [8]; 7.39% in [9]; 18.5% in assay [10]; -4.95% in assay [11].

Consider `CCOc1cc(C)nc(N2CCN(C(=O)c3ccc[nH]3)CC2)n1`, for which the Percent Effect was -3.03% in [1]; 2.7% in assay [2]; 1.91% in assay [3]; 13.3% in [4]; -6.59% in assay [5]; 2.77% in assay [6]. The Percent Effect in assay [7] was 3.23%; in assay [8] it was 22.2%; in assay [9], -0.99%; in assay [10] it was 3.66%; in [11], 1.45%.

For the molecule `CNC(=O)CS(=O)(=O)Cc1coc(-c2ccc(F)cc2)n1`, the Percent Effect was -2.82% in [1]; 5.41% in [2]; -2.17% in assay [3]; 1.48% in assay [4]; 3.67% in [5]; 2.38% in assay [6]. For the same molecule, the Percent Effect in assay [7] is 7.59%; in [8] it was -3.27%; in assay [9], 5.82%; in assay [10], 12.2%; in [11] it was -1.98%.
